Measurements as given in PubChem BioAssay.
Where “and” joins values, the source holds several entries; their conditions need not be identical. Identical values can stand only once. Results filed as inconclusive are left out. For part of these data: Measured potencies and affinities stand elsewhere. Calls of active or inactive are those of the source. Unless noted, how the calls were made is not given here.

How the values were obtained:
[1] = kinase inhibitors altering Pseudomonas killing of worms, whole organism (AID 651566);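 further: tested at 14 µM; sign flipped so higher z means a lower ratio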; settings: C. elegans killed by P. aeruginosa, survival ratio
[2] = activators of macrophage pro-inflammatory response, cell-based, murine, luminescence (AID 652131); settings: murine macrophage pro-inflammatory reporter, stronger effect = higher value
[3] = protection against mutant huntingtin cytotoxicity, PC12 cells, LDH release (AID 1610); settings: PC12 mutant huntingtin toxicity, final LDH at 4 uM, stronger effect = lower value
[4] = molecular target: Calcium-dependent protein kinase 1 (Plasmodium falciparum (isolate 3D7)) (UniProt P62344); test: PfCDPK1 kinase inhibitors, biochemical, TCAMS library (AID 1159585; cut-off not given, nearly all actives have IC50 up to about 0.98 µM;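 further: inhibitors leave more ATP so luminescence rises with inhibition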); settings: recombinant PfCDPK1, Kinase-Glo ATP depletion luminescence
Sequence of Calcium-dependent protein kinase 1 (Plasmodium falciparum (isolate 3D7)) (P62344 whole entry, looked up): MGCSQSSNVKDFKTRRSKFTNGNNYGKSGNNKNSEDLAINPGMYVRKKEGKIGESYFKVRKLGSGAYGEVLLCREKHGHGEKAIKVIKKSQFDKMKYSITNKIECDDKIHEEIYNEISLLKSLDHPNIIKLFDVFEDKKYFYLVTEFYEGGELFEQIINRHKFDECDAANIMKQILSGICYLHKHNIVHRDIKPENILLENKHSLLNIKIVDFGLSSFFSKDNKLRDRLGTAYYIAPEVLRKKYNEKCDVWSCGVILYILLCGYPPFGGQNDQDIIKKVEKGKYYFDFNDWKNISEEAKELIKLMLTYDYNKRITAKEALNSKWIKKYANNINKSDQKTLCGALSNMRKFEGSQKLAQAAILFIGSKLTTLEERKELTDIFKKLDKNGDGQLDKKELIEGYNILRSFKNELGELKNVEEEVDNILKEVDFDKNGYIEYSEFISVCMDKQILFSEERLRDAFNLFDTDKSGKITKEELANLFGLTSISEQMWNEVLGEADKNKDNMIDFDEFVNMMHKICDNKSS

[5] = molecular target: Plasmodium falciparum protein kinase 6 (PK6, PF3D7_1337100) (UniProt Q8IDW1); test: PfPK6 kinase inhibitors, biochemical, TCAMS library (AID 1159586); settings: recombinant PfPK6, Kinase-Glo ATP depletion luminescence
Sequence of Plasmodium falciparum protein kinase 6 (PK6, PF3D7_1337100) (Q8IDW1 1-305): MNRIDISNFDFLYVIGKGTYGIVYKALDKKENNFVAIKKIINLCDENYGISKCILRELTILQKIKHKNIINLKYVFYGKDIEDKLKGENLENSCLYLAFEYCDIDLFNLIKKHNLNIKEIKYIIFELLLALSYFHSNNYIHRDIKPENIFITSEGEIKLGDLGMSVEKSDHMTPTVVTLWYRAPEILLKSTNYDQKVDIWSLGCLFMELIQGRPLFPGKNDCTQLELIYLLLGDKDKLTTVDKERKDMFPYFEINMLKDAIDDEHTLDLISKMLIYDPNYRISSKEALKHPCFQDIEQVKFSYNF

[6] = viability loss in pontine glioma line – cell-based, SU-DIPG-XXV, MIPE5.0, CellTiter-Glo, qHTS, dose response (AID 1347065; cut-off not given, nearly all actives have AC50 up to about 26 µM;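 further: cells exposed to compound for 48 hours before ATP readout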); settings: CellTiter-Glo ATP luminescence
[7] = inhibitors of Cryptococcus chitosan production, flow cytometry, Cibacron Brilliant Red staining (AID 1347148); settings: Cryptococcus neoformans chitosan, stronger effect = lower value; at 10 µM unless noted;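 further: compound exposure lasted three days at 37 degrees C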
[8] = growth inhibition of DIPG glioma cells, dose response, cell-based, SU-DIPG-XIII, MIPE5.0, CellTiter-Glo, qHTS (AID 1347064; cut-off not given, nearly all actives have AC50 up to about 23 µM;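 on AC50: cells exposed to compound for 48 hours before the viability read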); settings: SU-DIPG-XIII viability, CellTiter-Glo ATP luminescence
[9] = test system: Neuropilin-2 / VEGF-C interaction (human); test: inhibitors of NRP2–VEGF-C binding, biochemical, microplate binding format, z-score (AID 743281); settings: microplate NRP2/VEGF-C binding assay; stronger effect = lower value
[10] = LFS_MB_1R medulloblastoma cell growth inhibition, synergistic combos for chromothripsis tumors, cisplatin or BGB combos (AID 1671452; in the data active means inhibition above about 80%;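 further: cells exposed for 96 hours before readout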); settings: LFS_MB_1R medulloblastoma cells, stronger effect = higher value
[11] = CRL2098 osteosarcoma cell growth inhibition, synergistic combos for chromothripsis tumors, BGB or cisplatin IC20 combos (AID 1671454; in the data active means inhibition above about 80%;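 further: cells exposed for 96 h before readout; 0% = vehicle DMSO and 100% = killing by high DMSO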); settings: CRL2098 osteosarcoma cells, drug combinations, stronger effect = higher value
[12] = HD-MB03 medulloblastoma cell growth inhibition, synergistic combos for chromothripsis tumors, BGB or cisplatin IC20 combos (AID 1671455; in the data active means inhibition above about 83%;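 further: 0% = vehicle DMSO and 100% = high DMSO as cytotoxic control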); settings: HD-MB03 medulloblastoma cells, stronger effect = higher value
[13] = UWB1.289 ovarian carcinoma cell growth inhibition, synergistic combos for chromothripsis tumors, BGB or cisplatin combos (AID 1671456; in the data active means inhibition above about 80%;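 further: cells exposed to compound for four days; 0% = vehicle DMSO and 100% = killing by high DMSO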); settings: UWB1.289 ovarian carcinoma cells, stronger effect = higher value
[14] = LFS_MB_2R medulloblastoma cell growth inhibition, synergistic combos for chromothripsis tumors, cisplatin combos (AID 1671457; in the data active means inhibition above about 80%;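 further: cells exposed to compound for four days before readout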); settings: LFS_MB_2R medulloblastoma cells, stronger effect = higher value
[15] = MDA-MB-436 breast carcinoma cell growth inhibition, synergistic combos for chromothripsis tumors, BGB or cisplatin combos (AID 1671458); settings: MDA-MB-436 breast carcinoma growth inhibition, drug combinations, stronger effect = higher value;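 further: cells exposed for 96 hours; 0% = vehicle DMSO and 100% = killing by high DMSO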
[16] = UWB1.289_BRCA1 ovarian cancer growth, cell-based, BGB or cisplatin combinations (AID 1671459; in the data active means inhibition above about 80%); settings: UWB1.289 BRCA1 ovarian carcinoma, drug combinations, stronger effect = higher value
[17] = human astrocyte viability loss, single and combined drugs, cytotoxicity control for chromothriptic childhood tumor combination screen, cell-based, BGB or cisplatin IC20 combos (AID 1671460; in the data active means inhibition above about 80%;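 further: cells exposed to compounds for 96 hours before viability readout; 0% = vehicle and 100% = killing control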); settings: Human astrocytes, drug combinations, stronger effect = higher value
[18] = growth inhibition of BT084 medulloblastoma cells, cell-based, ICGC_MB145, cisplatin and BGB IC40 combos (AID 1671461; in the data active means inhibition above about 80%;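 further: cells exposed to drugs for 96 hours; 0% = vehicle DMSO and 100% = high DMSO full killing control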); settings: drug combinations, stronger effect = higher value
[19] = growth inhibition of RCMB18 medulloblastoma cells, cell-based, cisplatin and BGB IC40 combos (AID 1671462; in the data active means inhibition above about 80%;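 further: cells exposed to compound for four days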); settings: stronger effect = higher value
[20] = growth inhibition of CRL1545 osteosarcoma cells, cell-based, cisplatin and BGB IC20 combos (AID 1671464; in the data active means inhibition above about 80%;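 further: cells exposed to compound for 96 hours before readout; 0% = vehicle DMSO and 100% = high DMSO killing control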); settings: stronger effect = higher value
[21] = measured here: combination with cisplatin, at 0.5 µM
[22] = measured here: combination with cisplatin, at 5 µM

Structure (SMILES): CNC(=O)Oc1cc(C)c(/C=C/c2cncc(C(=O)NC)c2)c(C)c1
- z-score [1]: -0.2 (inactive)
- z-score [2]: -0.101 (inactive)

Structure (SMILES): O=C(NC1NNC2NNC(c3cccnc3)CC21)C1CC1 (stereo unspecified)
- z-score [1]: -1.13 (inactive)
- z-score [2]: 4.01 (inactive)

Structure (SMILES): C[C@@H]1C[C@@H]([C@H](O)CC2CC(=O)NC(=O)C2)C(=O)[C@@H](C)C1
- normalised LDH release [3]: 0.469
- outcome [4]: inactive
- outcome [5]: inactive
- AC50 [6]: 0.372 µM (active)
- fold fluorescence [7]: 9.32 [at 177.7 µM] (inactive)

Structure (SMILES): O=c1[nH]c2ccccc2n1C1CCN(CCCC(c2ccc(F)cc2)c2ccc(F)cc2)CC1
- normalised LDH release [3]: 0.918
- fold fluorescence [7]: 5.15 [at 108.3 µM] (inactive)

Structure (SMILES): O=c1[nH]c2ccccc2n1CCCN1CCC(n2c(=O)[nH]c3cc(Cl)ccc32)CC1
- outcome [8]: inactive

Structure (SMILES): CN(C)[C@@H]1C(=O)C(C(N)=O)=C(O)[C@@]2(O)C(=O)C3=C(O)c4c(O)cccc4[C@@](C)(O)[C@H]3[C@H](O)[C@@H]12
- normalised LDH release [3]: 0.818
- outcome [8]: inactive

Structure (SMILES): CN(C)[C@@H]1C(=O)C(C(N)=O)=C(O)[C@@]2(O)C(=O)C3=C(O)c4c(O)cccc4[C@@](C)(O)[C@H]3C[C@@H]12
- outcome [6]: inactive

Structure (SMILES): CN1C(=O)CCS(=O)(=O)C1c1ccc(Cl)cc1 (stereo unspecified)
- outcome [8]: inactive

Structure (SMILES): COc1ccc(C(CN(C)C)C2(O)CCCCC2)cc1 (stereo unspecified)
- z-score [9]: 0.57 (inactive)

Structure (SMILES): O=C(O)CCCc1ccc(N(CCCl)CCCl)cc1
- inhibition ([10]; at 0.5 µM): 1.38% (inactive)
- inhibition ([10]; measured here: combination with BGB IC40, at 0.05 µM): -18.1%
- inhibition [10, 21]: 34.7%
- inhibition [10, 22]: 17.9%
- inhibition ([11]; at 0.5 µM): -43.4% (inactive)
- inhibition ([11]; measured here: combination with BGB at IC20, at 0.5 µM): -73.2%
- inhibition ([11]; measured here: combination with cisplatin at IC20, at 0.5 µM): -65.8%
- inhibition ([12]; at 0.5 µM): -3.23% (inactive)
- inhibition ([12]; measured here: combo with BGB at IC20, at 0.5 µM): -9.02%
- inhibition ([12]; measured here: combo with cisplatin at IC20, at 0.5 µM): 0.904%
- inhibition ([13]; at 0.5 µM): -7.41% (inactive)
- inhibition ([13]; measured here: inhibition with BGB combination, at 0.05 µM): -22.1%
- inhibition ([13]; measured here: inhibition with cisplatin combination, at 0.05 µM): -7.19%
- inhibition ([14]; at 0.5 µM): -24.2% (inactive)
- inhibition [14, 21]: -24.7%
- inhibition [14, 22]: -25.9%
- inhibition ([15]; at 0.5 µM): -23.5% (inactive)
- inhibition ([15]; measured here: BGB combination, at 0.5 µM): -17.2%
- inhibition ([15]; measured here: BGB combination, at 5 µM): -7.5%
- inhibition ([15]; measured here: cisplatin combination, at 0.5 µM): -37.9%
- inhibition ([15]; measured here: cisplatin combination, at 5 µM): -2.83%
- inhibition ([16]; BGB combination, concentration series, at 5 µM): -9.82%
- inhibition ([16]; at 0.5 µM): -20.2% (inactive)
- inhibition ([16]; cisplatin combination, concentration series, at 5 µM): 4.66%
- inhibition ([17]; at 0.5 µM): -13.8% (inactive)
- inhibition ([17]; measured here: combo with BGB IC20, at 0.5 µM): -14.7%
- inhibition ([17]; measured here: combo with cisplatin IC20, at 0.5 µM): -9.75%
- inhibition ([18]; at 0.5 µM): -18.3% (inactive)
- inhibition ([18]; cisplatin combination, at 0.5 µM): -2.56%
- inhibition ([18]; cisplatin combination, at 5 µM): -9.03%
- inhibition ([18]; measured here: BGB IC40 combination 0.05 uM, at 0.05 µM): 37.2%
- inhibition ([18]; single agent, at 5 µM): -26.4%
- inhibition ([19]; at 0.5 µM): -21.5% (inactive)
- inhibition ([19]; cisplatin combo, at 5 µM): -8.27%
- inhibition ([19]; measured here: BGB IC40 combination, at 0.05 µM): -18.3%
- inhibition [19, 21]: -40%
- inhibition ([19]; single agent, at 5 µM): -21%
- inhibition ([20]; at 0.5 µM): -17.8% (inactive)
- inhibition ([20]; measured here: with BGB IC20 combination, at 0.5 µM): -15.9%
- inhibition ([20]; measured here: with cisplatin IC20 combination, at 0.5 µM): -18.8%
- inhibition ([20]; single agent, at 0.05 µM): 15.9%
- inhibition ([20]; single agent, at 5 µM): 10.1%

Structure (SMILES): N[C@@H](Cc1ccc(N(CCCl)CCCl)cc1)C(=O)O
- AC50 [8]: 18.6 µM (active)

Structure (SMILES): CCC1(c2ccc(N)cc2)CCC(=O)NC1=O (stereo unspecified)
- outcome [6]: inactive

Structure (SMILES): CC(NC(C)(C)C)C(=O)c1cccc(Cl)c1 (stereo unspecified)
- z-score [9]: -0.243 (inactive) and -0.0135 (inactive)

Structure (SMILES): C=C(C)[C@H]1Cc2c(ccc3c2O[C@@H]2COc4cc(OC)c(OC)cc4[C@@H]2C3=O)O1
- AC50 [8]: 8.33 µM (active)
- AC50 [6]: 1.18 µM (active)

Structure (SMILES): Clc1ccc(CO/N=C(\Cn2ccnc2)c2ccc(Cl)cc2Cl)c(Cl)c1
- outcome [9]: inactive

Structure (SMILES): O=C(O)c1nn(Cc2ccc(Cl)cc2Cl)c2ccccc12
- outcome [6]: inactive
